# Test results published in PubChem BioAssay (NCATS).
# Where “and” joins values, the source holds several entries; their conditions need not be identical. Equal entries are not always repeated. A number with no mark means an inactive call. Inconclusive results are not listed. Where a call stands in place of a potency, no number is given. Calls of active or inactive are those of the source. The call rests on the fitted dose curve; in most records, active means well fitted curve in the direction sought with a large enough effect; inconclusive means small, poorly fitted or top-dose-only effect, or another doubt; inactive means no such curve, though single readings can be large; an effect the other way counts as inactive or inconclusive.
# Tests used:
# [1] = system: Zika virus NS2B-NS3 protease; assay: Primary screen GU AMC qHTS for Zika virus inhibitors (AID 1347154); further: nearly all actives have a fitted effect of over 70% in size; further: potency means the concentration at half of the fitted maximal effect
# Procedure, shortened: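 Unlinked Zika NS2B hydrophilic domain–NS3 protease complex at 25 nM in 10 mM Tris-HCl pH 8.0, 0.01% Tween 20, with an AMC peptide substrate. Fluorescence change (340/450 nm) over 15 min at room temperature, normalized to controls, fitted to 4-parameter Hill.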
# [2] = molecular target: Lysine-specific demethylase 5B (Homo sapiens) (UniProt Q9UGL1); assay: Optimization screen for KDM5B Histone Demethylases FDH coupled qHTS against the LOPAC library (AID 1347166)
# Procedure, shortened: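 KDM5BDeltaAP (200nM final) preincubated 10 min with compound, then 12.5uM H3K4Me3, 25uM a-ketoglutarate, ascorbate, Fe(II), NAD+ and FDH added; 50mM HEPES pH 7.5, 0.01% Tween-20. NADH fluorescence (340/450 nm) change over 30 min, room temperature.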
# [3] = qHTS to identify inhibitors of the type 1 interferon - major histocompatibility complex class I in skeletal muscle: primary screen against the NCATS LOPAC collection (AID 1347405);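 further: lytic HiBiT luminescence reporting HLA-B protein level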
# Procedure, shortened: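 CRISPR-engineered immortalized human myoblasts (C25cl48) with HiBiT fused to endogenous HLA-B*08:01, stimulated with 4 ng/ml IFN-beta. LOPAC compounds tested as a 7-point 1:4.3 titration (top 46 uM final), 24 h at 37 C; lytic HiBiT luminescence read.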
# [4] = qHTS to identify inhibitors of the type 1 interferon - major histocompatibility complex class I in skeletal muscle: primary screen against the NCATS Pharmaceutical Collection (AID 1347407);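 further: luminescence of HiBiT knocked into endogenous HLA-B as interferon-induced MHC class I level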
# Procedure, shortened: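 Luminescence from HiBiT-tagged endogenous HLA-B*08:01 served as the read-out of IFN-beta-induced MHC class I in CRISPR-engineered C25cl48 myoblasts. Cells received 4 ng/ml IFN-beta plus compound (high final 46 uM, […]) for 24 h.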
# [5] = qHTS for inhibitors of adenylyl cyclases using a fission yeast platform: a pilot screen against the NCATS LOPAC library (AID 1347410)
# Procedure, shortened: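 Fission yeast qHTS: CHP2027 cells (AC9-GNAS-PDE4D2, fbp1-GFP), 5x10^6 cells/mL working density, EMM + His/Lys/Ura; LOPAC at up to 57 µM final; 18 h dark, 30C; GFP by laser cytometry. DPI positive control, DMSO vehicle.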
# [6] = qHTS to identify inhibitors of the type 1 interferon - major histocompatibility complex class I in skeletal muscle: primary screen against the NCATS Mechanism Interrogation Plate v5.0 (MIPE) Libary (AID 1347411); further: nearly all actives have a fitted effect of over 65% in size
# Procedure, shortened: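 Immortalized human myoblasts (C25cl48) with HiBit knocked into endogenous HLA-B*08:01 were stimulated with 4 ng/ml IFN-beta and given compounds in 11-point 1:3 titration from 46 uM. After 24 h at 37 C, lytic HiBiT luminescence was read.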
# [7] = molecular target: Protein phosphatase 1D (Homo sapiens) (UniProt O15297); assay: RapidFire Mass Spectrometry qHTS Assay for Modulators of WT P53-Induced Phosphatase 1 (WIP1) (AID 1347424);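 further: amount of dephosphorylated VEPPL-S-QETFS peptide product formed by WIP1; series mostly up to about 63 µM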
# Procedure, shortened: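 10 nM WIP1 preincubated with compounds 1 hr at room temperature in pH 7.5 Tris buffer with 30 mM MgCl2, 1 mM TCEP; 2 uM VEPPL-pS-QETFS phosphopeptide for 5 min, formic acid quench; dephosphorylated product quantified by RapidFire MS against labelled standard.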
# [8] = molecular target: Protein phosphatase 1D (Homo sapiens) (UniProt O15297); assay: Rhodamine-PBP qHTS Assay for Modulators of WT P53-Induced Phosphatase 1 (WIP1) (AID 1347425)
# Procedure, shortened: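 5 nM WIP1 + 10 uM Rh-PBP, 50 mM Tris pH 7.5, 30 mM MgCl2, 1 mM TCEP, 0.1 mM EGTA, BSA; cpds pinned, 1 hr RT; + 10 uM phosphopeptide; fluorescence 1-min reads x 11 min; delta = f1 - f0.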
# [9] = Validation qHTS assay for inhibitors of Activation Induced Cytidine Deaminase (AID): UDG Counterscreen signal (AID 1347427)
# Procedure, shortened: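 Counterscreen read of UDG activity (2 U/mL, 4/3x) in the FRET deamination format with AID (1 uM, 4/3x), DJC20/DJC23 substrates (250 nM, 4x), 4 h at room temperature. NaOH stop, fluorescence at 560 ex/665 em.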
# [10] = molecular target: Single-stranded DNA cytosine deaminase (Homo sapiens) (UniProt Q9GZX7); assay: Validation qHTS assay for inhibitors of Activation Induced Cytidine Deaminase (AID): AID signal (AID 1347429)
# Procedure, shortened: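 FRET deamination assay: 1 uM AID (4/3x stock) with UDG, compound up to 114 uM, then 250 nM DJC20/DJC23 substrate (4x stock) for 4 hr at room temperature. NaOH added, 30 min; fluorescence read 540/590 nm.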
# [11] = Primary qHTS for inhibitors of La Crosse Virus (LACV) - induced cell death in SH-SY5Y cells (AID 1508616);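 further: top concentration of the series differs between compounds; higher means more rescue of cells from virus-induced death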
# Procedure, shortened: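 SH-SY5Y cells (6000/well) plated 24 h, then given compounds by pin transfer and LACV at 0.01 MOI for 6 days at 37C. Viability measured by ATPLite luminescence, normalized to infected DMSO and uninfected DMSO.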
# [12] = system: Zika virus NS2B-NS3 protease (unlinked complex); assay: Primary screen GU Rhodamine qHTS for Zika virus inhibitors: Unlinked NS2B-NS3 protease assay (AID 1347159); further: nearly all actives have a fitted effect of over 60% in size; further: potency means the concentration at half of the fitted maximal effect
# Procedure, shortened: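 A qHTS format was used, with compound concentrations ranging up to 114 microM. Each compound was preincubated with 25 nM NS2B-NS3 protease, and the substrate was then added at 1.5 microM. Curves were fitted with a 4-parameter Hill model.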
# [13] = system: Zika virus NS2B-NS3 protease (linked construct); assay: Primary screen NINDS Rhodamine qHTS for Zika virus inhibitors (AID 1347160); further: nearly all actives have a fitted effect of over 55% in size; further: potency means the concentration at half of the fitted maximal effect
# Procedure, shortened: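 Kinetic fluorescence (Ex 480 nm, Em 540 nm) over 15 min with 1.5 microM Rhodamine110 peptide and 25 nM linked protease.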
# [14] = Confirmatory screen GU Rhodamine qHTS for Zika virus inhibitors qHTS (AID 1347157); settings: purified enzyme assay, Rhodamine110 substrate fluorescence, 15 min; further: potency means the concentration at half of the fitted maximal effect; nearly all actives have a fitted effect of over 70% in size
# Procedure, shortened: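 Buffer 10 mM Tris-HCl pH 8.0, 0.01% Tween 20. Unlinked protease 25 nM; compound preincubation 15 min, RT, protected from light. Substrate Rhod110, 1.5 microM; ~15% conversion in 15 min.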
# [15] = Confirmatory screen NINDS Rhodamine qHTS for Zika virus inhibitors (AID 1347161); settings: purified enzyme assay, Rhodamine110 substrate fluorescence, 15 min; further: potency means the concentration at half of the fitted maximal effect; nearly all actives have a fitted effect of over 60% in size
# Procedure, shortened: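 Aprotinin served as in-plate control. Conditions: 25 nM linked NS2B-NS3, pH 8.0 Tris buffer, titrated compounds, 15 min preincubation and 15 min reaction with 1.5 microM Rhod110 substrate at room temperature.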
# [16] = system: Zika virus NS2B-NS3 protease (linked); assay: 384 well plate NINDS AMC confirmatory qHTS for Zika virus inhibitors (AID 1347163); further: potency means the concentration at half of the fitted maximal effect; nearly all actives have a fitted effect of over 50% in size
# Procedure, shortened: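 Linked NS2B-NS3 protease (final 5 nM, 30 nM or 60 nM) was preincubated with compounds (final up to 1 mM) for ~15 minutes. Ac-VKTGKR-AMC substrate (final 30 microM) then reacted for 25 minutes at room temperature in the dark. Fluorescence (ex 355/em 460 nm) was normalized to no-enzyme and no-inhibitor controls.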
# [17] = system: Zika virus NS2B-NS3 protease (linked construct); assay: 384 well plate NINDS Rhodamine confirmatory qHTS for Zika virus inhibitors (AID 1347164); settings: rhodamine-110 peptide substrate fluorescence;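 further: fluorescence from protease cleavage of Ac-LKRR-rhodamine 110 substrate; potency means the concentration at half of the fitted maximal effect; nearly all actives have a fitted effect of over 65% in size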
# Procedure, shortened: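 Enzyme (final 5/30/60 nM) + cpd (DMSO), ~15 min; add Ac-LKRR-Rd 10 microM final; 25 min RT, dark; FI ex 485/em 538; normalized to no-enzyme, no-inhibitor ctrls; aprotinin intraplate ctrl.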
# [18] = Vero cells viability qHTS for Zika virus inhibitors (AID 1347167); further: potency means the concentration at half of the fitted maximal effect
# Procedure, shortened: (§1)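 Cells seeded at 2.5 x 10^5 cells/mL in DMEM with 4% FBS and attached overnight at 37 degrees C, then exposed to compound for 24 to 48 hours. Viability read as ATP content by CellTiter Glo luminescence.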
# [19] = HepG2 cells viability qHTS for Zika virus inhibitors (AID 1347168)
# Procedure, shortened: as §1
# [20] = Tertiary RLuc qRT-PCR qHTS assay for Zika virus inhibitors (AID 1347169); further: potency means the concentration at half of the fitted maximal effect; nearly all actives have a fitted effect of over 55% in size
# Procedure, shortened: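 Vero, 1,000 cells/well, o/n 37 C; cpd pinned in DMSO; ZIKV-RLuc Cambodian, MOI 1-2, 48-72 h 37 C; live-cell RLuc substrate, lum read at 1-1.5 h.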
# Protein phosphatase 1D (Homo sapiens), sequence (O15297 whole entry, looked up): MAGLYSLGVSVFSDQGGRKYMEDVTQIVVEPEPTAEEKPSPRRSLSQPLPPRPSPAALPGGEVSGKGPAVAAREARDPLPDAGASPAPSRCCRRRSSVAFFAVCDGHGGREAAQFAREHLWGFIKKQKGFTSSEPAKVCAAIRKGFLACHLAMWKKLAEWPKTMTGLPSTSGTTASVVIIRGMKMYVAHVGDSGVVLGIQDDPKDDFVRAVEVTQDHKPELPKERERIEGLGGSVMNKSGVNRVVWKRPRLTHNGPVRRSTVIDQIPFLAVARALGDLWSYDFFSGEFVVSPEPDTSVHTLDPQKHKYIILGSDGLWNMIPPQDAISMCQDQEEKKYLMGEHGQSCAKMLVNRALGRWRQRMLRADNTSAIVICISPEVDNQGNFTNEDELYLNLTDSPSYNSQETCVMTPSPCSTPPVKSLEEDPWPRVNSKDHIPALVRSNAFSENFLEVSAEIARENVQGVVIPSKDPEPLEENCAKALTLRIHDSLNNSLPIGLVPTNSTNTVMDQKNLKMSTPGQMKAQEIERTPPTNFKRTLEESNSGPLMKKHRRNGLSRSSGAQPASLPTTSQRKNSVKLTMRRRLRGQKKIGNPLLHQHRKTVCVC
# Single-stranded DNA cytosine deaminase (Homo sapiens), sequence (Q9GZX7 whole entry, looked up): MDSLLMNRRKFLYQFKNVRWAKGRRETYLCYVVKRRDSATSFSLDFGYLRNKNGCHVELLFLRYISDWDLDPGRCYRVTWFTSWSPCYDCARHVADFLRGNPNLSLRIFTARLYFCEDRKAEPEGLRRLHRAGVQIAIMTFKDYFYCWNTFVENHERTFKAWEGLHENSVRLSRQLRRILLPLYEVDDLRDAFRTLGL
# Lysine-specific demethylase 5B (Homo sapiens), sequence (Q9UGL1 whole entry, looked up): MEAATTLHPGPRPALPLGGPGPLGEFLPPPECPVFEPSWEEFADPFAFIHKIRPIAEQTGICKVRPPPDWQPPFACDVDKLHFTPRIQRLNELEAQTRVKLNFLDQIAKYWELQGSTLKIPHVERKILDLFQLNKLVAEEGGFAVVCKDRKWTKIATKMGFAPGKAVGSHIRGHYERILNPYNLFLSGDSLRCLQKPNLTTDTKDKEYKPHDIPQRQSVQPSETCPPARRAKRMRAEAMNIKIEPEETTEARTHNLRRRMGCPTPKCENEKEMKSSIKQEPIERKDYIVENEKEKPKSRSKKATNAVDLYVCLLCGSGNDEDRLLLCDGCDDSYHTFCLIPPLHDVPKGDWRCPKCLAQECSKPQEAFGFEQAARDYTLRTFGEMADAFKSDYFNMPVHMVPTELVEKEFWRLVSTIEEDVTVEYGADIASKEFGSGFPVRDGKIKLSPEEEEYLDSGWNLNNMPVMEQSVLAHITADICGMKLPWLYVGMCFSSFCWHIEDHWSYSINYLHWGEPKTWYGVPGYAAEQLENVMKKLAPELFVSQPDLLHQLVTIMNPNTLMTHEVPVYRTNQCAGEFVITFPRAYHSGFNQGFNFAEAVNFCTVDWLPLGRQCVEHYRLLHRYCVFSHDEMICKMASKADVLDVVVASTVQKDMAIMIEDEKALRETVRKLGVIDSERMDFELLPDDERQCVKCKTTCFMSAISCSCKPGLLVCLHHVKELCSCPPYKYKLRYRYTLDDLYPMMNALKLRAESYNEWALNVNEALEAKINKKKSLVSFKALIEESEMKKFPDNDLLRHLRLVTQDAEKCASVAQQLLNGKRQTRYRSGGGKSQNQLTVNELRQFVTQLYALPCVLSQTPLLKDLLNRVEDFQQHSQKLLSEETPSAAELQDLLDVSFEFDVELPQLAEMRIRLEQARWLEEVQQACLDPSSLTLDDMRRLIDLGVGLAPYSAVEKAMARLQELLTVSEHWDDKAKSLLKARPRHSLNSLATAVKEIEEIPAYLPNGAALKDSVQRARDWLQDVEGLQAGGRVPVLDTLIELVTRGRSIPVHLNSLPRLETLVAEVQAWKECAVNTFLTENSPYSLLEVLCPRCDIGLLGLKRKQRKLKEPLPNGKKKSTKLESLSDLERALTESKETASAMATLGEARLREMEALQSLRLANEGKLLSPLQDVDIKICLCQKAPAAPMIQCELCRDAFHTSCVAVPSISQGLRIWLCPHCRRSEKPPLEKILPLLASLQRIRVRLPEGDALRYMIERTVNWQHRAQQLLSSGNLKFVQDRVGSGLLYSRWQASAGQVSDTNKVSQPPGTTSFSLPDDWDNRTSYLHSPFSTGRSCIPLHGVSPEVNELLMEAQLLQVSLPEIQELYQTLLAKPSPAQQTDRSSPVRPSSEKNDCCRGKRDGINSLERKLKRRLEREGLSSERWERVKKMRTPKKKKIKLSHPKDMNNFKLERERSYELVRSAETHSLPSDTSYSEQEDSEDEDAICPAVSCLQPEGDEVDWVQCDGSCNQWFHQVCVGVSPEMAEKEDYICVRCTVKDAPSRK
structure (smiles),measurement,setting,value
CC1=C(/C=C/C(C)=C/C=C/C(C)=C/C(=O)O)C(C)(C)CCC1,Potency,[1],inactive
same,outcome,[2],inactive
same,Potency,[3],inactive
same,Potency,[4],inactive
same,outcome,[5],inactive
same,Potency,[6],inactive
same,outcome,[7],inactive
same,outcome,[8],inactive
same,Potency,[9],inactive
same,Potency,[10],inactive
same,outcome,[11],inactive
COc1ccc2cc1Oc1ccc(cc1)C[C@H]1c3c(cc4c(c3Oc3cc5c(cc3OC)CCN(C)[C@@H]5C2)OCO4)CCN1C,Potency,[1],inactive
same,Potency,[12],inactive
same,Potency,[13],inactive
same,outcome,[7],inactive
same,outcome,[8],inactive
CS(=O)(=O)c1ccc([C@@H](O)[C@@H](CF)NC(=O)C(Cl)Cl)cc1,Potency,[1],inactive
same,Potency,[12],inactive
same,Potency,[13],inactive
same,outcome,[7],inactive
same,outcome,[8],inactive
CCOC(CN1CCN(CC(C)C(=O)c2ccccc2)CC1)c1ccccc1 (stereo not given),Potency,[1],inactive
same,Potency,[12],inactive
same,Potency,[13],inactive
same,Potency,[4],inactive
same,outcome,[7],inactive
same,outcome,[8],inactive
same,outcome,[11],inactive
CC(CN1c2ccccc2Sc2ccccc21)N(C)C (stereo not given),Potency,[1],inactive
same,outcome,[2],inactive
same,Potency,[3],inactive
same,Potency,[4],inactive
same,outcome,[5],inactive
same,outcome,[7],inactive
same,outcome,[8],inactive
same,Potency,[9],inactive
same,Potency,[10],inactive
same,outcome,[11],inactive
CC/C=C(\C(=O)N[C@@H]1C(=O)N2C(C(=O)OCOC(=O)C(C)(C)C)=C(COC(N)=O)CS[C@H]12)c1csc(N)n1,Potency,[1],inactive
same,Potency,[12],inactive
same,Potency,[13],inactive
same,Potency,[4],inactive
same,outcome,[7],inactive
same,outcome,[8],inactive
same,outcome,[11],inactive
Cc1cc(C(C#N)c2ccc(Cl)cc2)c(Cl)cc1NC(=O)c1cc(I)cc(I)c1O (stereo not given),Potency,[1],3.98 µM (active)
same,Potency,[14],1.75 µM (active) and 1.56 µM (active)
same,Potency,[12],1.78 µM (active)
same,Potency,[13],3.16 µM (active)
same,Potency,[15],2.78 µM (active) and 2.21 µM (active)
same,Potency,[16],4.47 µM (active)
same,Potency,[17],1.78 µM (active)
same,Potency,[18],13.1 µM (active)
same,outcome,[19],inactive
same,Potency,[20],6.58 µM (active) and 16.5 µM (active)
same,Potency,[4],inactive
CCOC(=O)[C@H](CCc1ccccc1)N[C@@H](C)C(=O)N1C(=O)N(C)C[C@H]1C(=O)O,Potency,[1],inactive
same,Potency,[13],inactive
same,Potency,[4],inactive
same,outcome,[8],inactive
same,outcome,[11],inactive
CC(C)c1c(C(=O)Nc2ccccc2)c(-c2ccccc2)c(-c2ccc(F)cc2)n1CC[C@@H](O)C[C@@H](O)CC(=O)O,Potency,[1],inactive
same,Potency,[13],inactive
same,Potency,[3],inactive
same,Potency,[4],inactive
same,outcome,[5],inactive
same,Potency,[6],inactive
same,outcome,[7],inactive
same,outcome,[8],inactive
same,outcome,[11],inactive
Cc1ccc2nc(N)[nH]c(=O)c2c1Sc1ccncc1,Potency,[1],inactive
same,Potency,[12],inactive
same,Potency,[13],inactive
same,Potency,[4],inactive
same,outcome,[7],inactive
same,outcome,[8],inactive
same,outcome,[11],inactive
CCOc1ccc2ccccc2c1C(=O)N[C@@H]1C(=O)N2[C@@H]1SC(C)(C)[C@@H]2C(=O)O,Potency,[1],inactive
same,Potency,[12],inactive
same,Potency,[13],inactive
same,outcome,[8],inactive
same,outcome,[11],inactive
CCOc1nc2cccc(C(=O)O)c2n1Cc1ccc(-c2ccccc2-c2nn[nH]n2)cc1,Potency,[1],inactive
same,Potency,[12],inactive
same,Potency,[13],inactive
same,Potency,[4],inactive
same,outcome,[7],inactive
same,outcome,[8],inactive
C[C@@H]1C[C@H]2[C@@H]3C[C@H](F)C4=CC(=O)C=C[C@]4(C)[C@@]3(F)[C@@H](O)C[C@]2(C)[C@@]1(O)C(=O)CO,Potency,[1],inactive
same,Potency,[12],inactive
same,Potency,[13],inactive
same,Potency,[4],inactive
same,outcome,[7],inactive
same,outcome,[8],inactive
same,outcome,[11],inactive
